Whole data set: some 18,000 sequences, median “log2 normalized intensity” near 0.39, cut for the highest 2% near 6.6. The entries come from a sample that favours the highest values as a whole.

This experiment concerns the target T1, HNF4alpha2 (COS-7 nuclear extract) (Homo sapiens, UniProt P41235 1-474).
T1 sequence: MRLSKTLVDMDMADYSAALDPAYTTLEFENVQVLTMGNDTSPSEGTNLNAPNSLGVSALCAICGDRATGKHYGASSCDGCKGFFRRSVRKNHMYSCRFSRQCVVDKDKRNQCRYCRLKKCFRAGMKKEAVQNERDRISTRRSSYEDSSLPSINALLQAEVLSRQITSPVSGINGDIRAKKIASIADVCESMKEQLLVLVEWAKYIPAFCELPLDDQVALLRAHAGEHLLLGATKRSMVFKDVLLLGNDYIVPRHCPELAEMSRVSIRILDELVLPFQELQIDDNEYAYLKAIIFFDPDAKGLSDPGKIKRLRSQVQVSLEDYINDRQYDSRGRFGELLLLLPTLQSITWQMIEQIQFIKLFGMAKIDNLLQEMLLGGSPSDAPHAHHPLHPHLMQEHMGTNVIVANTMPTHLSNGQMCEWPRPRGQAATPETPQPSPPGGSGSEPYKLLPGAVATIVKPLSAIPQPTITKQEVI
Briefly: protein-binding microarray; COS-7 nuclear extract on double-stranded Agilent 4x180k PBM; binding buffer, salt, pH and temperature not given in the material; high values mean tight binding. As to conditions: chain copies: 2; label: 3' end of strand 1 on the slide; dsDNA, one strand shown. The method in brief:
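Double-stranded oligonucleotides of ~60 nt, representing ~44,000 test sequences in quadruplicate, made up a custom Agilent SurePrint G3 4x180k array. Nuclear extracts from COS-7 cells transiently transfected by CaPO4 with a human HNF4α isoform expression vector were applied, and bound HNF4α was imaged at 2-µm resolution on an Agilent G2565CA scanner. Binding signal refers to the background-corrected, normalized gProcessedSignal output of Agilent software.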
On to “AGGTCGCAAGCACTGGCTCTGGGGTCAAAGGCCTAGGGAGATTAGAGTATCGGTCGA”, for which the binding signal is 3.1 log2 normalized intensity. With “ATCTAAGCTGGACTTTGAACTTCATGTGTGGCCTAGGGAGATTAGAGTATCGGTCGA”, the binding signal was 7.91 log2 normalized intensity. For “CAATGACCTTTGACCCTTCTCTGGGAGAAAGCCTAGGGAGATTAGAGTATCGGTCGA” the value was 8.21 log2 normalized intensity. Regarding “CAGTCACAGCAGTGGACTTTGACCTTGGCAGCCTAGGGAGATTAGAGTATCGGTCGA”, the binding signal amounted to 10.2 log2 normalized intensity. “AGGGCCCTTCACTATTTTCAAAGGTCAACAGCCTAGGGAGATTAGAGTATCGGTCGA”: the binding signal was determined as 3.49 log2 normalized intensity.

As to “ACATGACCTTTGTCCGTTCCTGCCTGGAGCGCCTAGGGAGATTAGAGTATCGGTCGA”, the binding signal is 4.82 log2 normalized intensity. On to “CCTTTGGTGCCTCTTTTTTCTTGTTGACTTGCCTAGGGAGATTAGAGTATCGGTCGA”, for which the binding signal was 2.44 log2 normalized intensity. For “CAGTACTGAAACATGCCTATGACCGAGGGTGCCTAGGGAGATTAGAGTATCGGTCGA” the value was 0.809 log2 normalized intensity. Take “GTGTGACCTTTGCCTTCTTGACATCTCTCTGCCTAGGGAGATTAGAGTATCGGTCGA”: the binding signal amounted to 4.43 log2 normalized intensity. The same measure for “GGGAGGAGGGCAACCTTTGAACTGGGTCTTGCCTAGGGAGATTAGAGTATCGGTCGA”: 4.09 log2 normalized intensity; for “ATTATCTGCTTTTATGACCTTTGACTGCAGGCCTAGGGAGATTAGAGTATCGGTCGA”: 6.64 log2 normalized intensity. For “AAGCTCTGGAGTCCAAAGGTCAGCAAGCCTGCCTAGGGAGATTAGAGTATCGGTCGA” the value was 7.73 log2 normalized intensity. As to “TTGGCTAAAGTCCAAATTCCTTGGAATACAGCCTAGGGAGATTAGAGTATCGGTCGA”, the binding signal turned out to be 3.12 log2 normalized intensity. In the case of “TTGCCCTTTGCCCAACCCTCTCCCACTCCCGCCTAGGGAGATTAGAGTATCGGTCGA”, the binding signal was found to be 4.91 log2 normalized intensity. The same measure for “GCCCTTCCCCCCTCTGCAGCCTTACCCAGTGCCTAGGGAGATTAGAGTATCGGTCGA”: 4.59 log2 normalized intensity. For “AGTCTTGAGTCCCAAAGTCCAAAGGCAGTCGCCTAGGGAGATTAGAGTATCGGTCGA” the value was 2.83 log2 normalized intensity; for “ATTTGACAATTTACAGTGTTCAAAGGTAGCGCCTAGGGAGATTAGAGTATCGGTCGA”, 1.66 log2 normalized intensity; for “AGGGTGACCCCTGTGGTACAGGCAGTGACTGCCTAGGGAGATTAGAGTATCGGTCGA”, 1.48 log2 normalized intensity. Take “TATCAGTGTTGACCTCTGGACCTCATCTTCGCCTAGGGAGATTAGAGTATCGGTCGA”: the binding signal was determined as 5.36 log2 normalized intensity. Consider “AGCAATTCAAATTCTTTGCCATGACCTTTGGCCTAGGGAGATTAGAGTATCGGTCGA”, for which the binding signal is 5.51 log2 normalized intensity. For “TACCATGGGAGACCTCAGGGGTCATCAGATGCCTAGGGAGATTAGAGTATCGGTCGA” the value was 2.49 log2 normalized intensity; for “ATAAGACACATTCCATGCTTATCAGTGTACGCCTAGGGAGATTAGAGTATCGGTCGA”, 0.893 log2 normalized intensity. On to “TCTTTAGGCCAAACAAAAATATGGACTTTGGCCTAGGGAGATTAGAGTATCGGTCGA”, for which the binding signal came out at 5.84 log2 normalized intensity. Take “CCTGGCCATTTCTCAGGTTGTGTTTGCAGTGCCTAGGGAGATTAGAGTATCGGTCGA”: the binding signal came to 1.53 log2 normalized intensity.

Source of the values: publication PMC10726135, “HNF4α isoforms regulate the circadian balance between carbohydrate and lipid metabolism in the liver”.
